PLK1 PBD inh: qHTS for Inhibitors of PLK1-PDB (polo-like kinase 1 - polo-box domain): Primary Screen. Potency, µM, most hits filed as inhibitors. AID 720504, 2013. Plk1 PBD binding of FITC phosphopeptide, fluorescence polarization. 360,000 compounds, 2.8% hits; note: series mostly up to about 57 µM; nearly all actives have a fitted effect of over 65% in size
KAT2A inh: qHTS Assay for Inhibitors of GCN5L2. Histone acetyltransferase KAT2A (Homo sapiens), Q92830. GCN5L2 HAT assay, ThioGlo1 CoA-SH fluorescence. Potency, µM (series often up to 58.9 µM), usual class: inhibitors. 390,000 compounds, 0.21% hits
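ThioGlo1-coupled HAT assay: 20nM GCN5L2, 70uM acetyl-CoA, 75uM H3(1-25) peptide, pH 7.5. Fluorescence read at 340/540nm at start and after 20 min at room temperature.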
JMJD2A Tudor inh: qHTS Assay for Inhibitors of JMJD2A-Tudor Domain; AID 504339, 2011; 390,000 compounds, 4.4% hits; AlphaScreen JMJD2A-Tudor / H3K4me3 peptide binding; Lysine-specific demethylase 4A (Homo sapiens), O75164; Potency, µM (series often up to 114 µM), usual class: inhibitors; note: nearly all actives have a fitted effect of over 50% in size
PI5P4K alpha inh: qHTS for Inhibitors of phosphatidylinositol 5-phosphate 4-kinase (PI5P4K). Phosphatidylinositol 5-phosphate 4-kinase type-2 alpha (Homo sapiens), P48426. PI5P4Kalpha enzyme, ADP-Glo luminescence, 60 min; hits give low values. max response, %. 330,000 compounds, 1.2% hits; active = max response of -50% or lower; inconclusive = between -30% and -50%; inactive = -30% or higher; note: value at the top dose of about 77 µM
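Reactions run in 0.038 M HEPES pH 7.4, 0.28 mM EGTA, 0.1% CHAPS and 5% DMSO, with PI5P4Kalpha, substrate, compound and 5 microM ATP final, one hour at room temperature. Readout is ADP-Glo luminescence.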
BAZ2B inh: qHTS Assay for Inhibitors of BAZ2B; Bromodomain adjacent to zinc finger domain protein 2B (Homo sapiens), Q9UIF8; AlphaScreen BAZ2B-H3K14Ac peptide displacement; Potency, µM (doses to about 114 µM), hits mostly inhibitors; 360,000 compounds, 4.4% hits; note: nearly all actives have a fitted effect of over 60% in size
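Complex of BAZ2B and biotin-H3K14Ac (50 nM apiece) forms over 30 min at RT, then faces library compounds up to 110 uM for another 30 min; AlphaScreen beads added, 20 min dark incubation, luminescence read.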
HP1b chromo inh: HTS for Inhibitors of HP1-beta Chromodomain Interactions with Methylated Histone Tails. Chromobox protein homolog 1 (Homo sapiens), P83916. AlphaScreen HP1-beta / biotin-H3K9me3 peptide binding. Potency, µM (doses to about 114 µM), usual class: inhibitors. 390,000 compounds, 0.56% hits. AID 540317, 2011; note: nearly all actives have a fitted effect of over 70% in size
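AlphaScreen: HP1-beta (50 nM) preformed 30 min with biotin-H3(1-18)K9me3 peptide (50 nM) in PBS pH 7.4, 0.01% Tween-20. Compound added for 30 min at RT, then streptavidin donor/nickel chelate acceptor beads (10 ug/mL) for 30 min.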
A number is an active result; ! = not active in a repeat; [ ] = dose if it differs, or a comment. An excerpt weighted towards active compounds, which were near 7% of everything screened. Unless noted, calls come from the whole dose curve; as a rule, active = well fitted curve in the direction sought with a large enough effect; inconclusive = small, poorly fitted or top-dose-only effect, or another doubt; inactive = no such curve, though single readings can be large; an effect the other way counts as inactive or inconclusive.

c1ccc2c(c1)NCCS2 was read as PLK1 PBD inh inconclusive, KAT2A inh inactive, JMJD2A Tudor inh 50µM, PI5P4K alpha inh inactive, BAZ2B inh 50µM and HP1b chromo inh inactive.
COC(=O)c1ccc2c(=O)n(CCCCCC(=O)N3CCN(c4ccccc4)CC3)c(=O)[nH]c2c1 was read as PLK1 PBD inh 29.9µM, KAT2A inh inactive[0.501 µM], JMJD2A Tudor inh 56.2µM, PI5P4K alpha inh inactive, BAZ2B inh inactive and HP1b chromo inh inactive.
For O=C(CCNC(=O)c1ccc(Cl)cc1)NNC(=O)c1ccc(F)cc1 the results were PLK1 PBD inh inactive, KAT2A inh inactive, JMJD2A Tudor inh inactive, PI5P4K alpha inh inactive, BAZ2B inh inactive and HP1b chromo inh inactive.
CCN(C(=O)COC(=O)/C=C/c1c(C)nn(-c2ccccc2)c1C)C1CCS(=O)(=O)C1 (stereo unspecified) was read as PLK1 PBD inh inactive, KAT2A inh inactive, JMJD2A Tudor inh inactive, PI5P4K alpha inh inactive, BAZ2B inh inactive and HP1b chromo inh inactive.
For Cc1ccc2c(c1)-c1nc(-c3ccccc3)cc(-c3ccccc3)c1CO2 the results were KAT2A inh inactive, JMJD2A Tudor inh inactive, BAZ2B inh inactive and HP1b chromo inh inactive.
For CCc1ccc(S(=O)(=O)/N=C2\C=C(Nc3cccc(C(=O)O)c3)C(=O)c3ccccc32)cc1 the results were PLK1 PBD inh 38µM, KAT2A inh inactive, JMJD2A Tudor inh 18µM, PI5P4K alpha inh inactive, BAZ2B inh 10µM and HP1b chromo inh inconclusive.
ClCC1=Nc2cccc3cccc(c23)N1 was read as KAT2A inh inactive and BAZ2B inh 79µM.
For CCS(=O)(=O)Nc1ccc(NC(C)=O)cc1 the results were PLK1 PBD inh inactive, KAT2A inh inactive, JMJD2A Tudor inh inactive, PI5P4K alpha inh inactive, BAZ2B inh inactive and HP1b chromo inh inactive.
CN(C)c1nc(-c2ccccc2)cc(C(F)(F)F)c1C#N was read as PLK1 PBD inh inactive, KAT2A inh inactive, JMJD2A Tudor inh inactive, PI5P4K alpha inh inactive, BAZ2B inh inactive and HP1b chromo inh inactive.
Screening O=C(Nc1ccc(Br)cc1F)c1cc(S(=O)(=O)NCc2ccc(F)cc2)ccc1F returned KAT2A inh inactive, JMJD2A Tudor inh inactive, BAZ2B inh inactive and HP1b chromo inh inactive.
Screening CCCCCC(=O)N/N=C/c1ccc([N+](=O)[O-])o1 returned PLK1 PBD inh inactive, KAT2A inh inactive, JMJD2A Tudor inh inactive, BAZ2B inh inactive and HP1b chromo inh inactive.
CCN(Cc1ccccc1)C(=O)C1CCN(S(=O)(=O)c2ccc3c(c2)OCCO3)CC1 was read as PLK1 PBD inh inactive, KAT2A inh inactive, JMJD2A Tudor inh inactive, PI5P4K alpha inh inactive, BAZ2B inh inactive and HP1b chromo inh inactive.
CCOC(=O)C(Cc1ccnc2ccccc12)=NO was read as PLK1 PBD inh inactive, JMJD2A Tudor inh inactive, PI5P4K alpha inh inactive and HP1b chromo inh inactive.
For O=C(N/N=C/c1cc([N+](=O)[O-])ccc1O)c1ccncc1 the results were PLK1 PBD inh inactive, KAT2A inh inactive, JMJD2A Tudor inh 22µM, PI5P4K alpha inh inactive, BAZ2B inh 10µM and HP1b chromo inh inactive.
For NC(=O)c1cc2ccc(O)cc2oc1=Nc1ccccc1 the results were PLK1 PBD inh 15µM, KAT2A inh inactive, JMJD2A Tudor inh inactive[11.4 µM], PI5P4K alpha inh -72, BAZ2B inh inconclusive and HP1b chromo inh inactive.
`S=c1[nH]cc(-c2ccccc2)n1-c1cccc(Cl)c1` gave PLK1 PBD inh inactive, KAT2A inh inactive, JMJD2A Tudor inh 56.2µM, PI5P4K alpha inh inactive, BAZ2B inh inactive and HP1b chromo inh inactive.
For COc1ccc2ccccc2c1C1CC(=O)N2CN(C)CSC2=C1C#N (stereo unspecified) the results were PLK1 PBD inh 7.5µM, KAT2A inh 22µM, JMJD2A Tudor inh 28µM, PI5P4K alpha inh -84, BAZ2B inh inconclusive and HP1b chromo inh inconclusive.
CN(C)Cc1c(C(=O)N/N=C/c2ccc(-c3ccccc3)cc2)nnn1-c1nonc1N was read as PLK1 PBD inh 21µM, KAT2A inh inactive, JMJD2A Tudor inh inconclusive, PI5P4K alpha inh inactive, BAZ2B inh inactive and HP1b chromo inh inactive.
For CCOc1ccc(NC(=S)Nc2ccc3nsnc3c2)cc1 the results were PLK1 PBD inh 27µM, KAT2A inh inactive, JMJD2A Tudor inh inactive, PI5P4K alpha inh inactive, BAZ2B inh inactive and HP1b chromo inh inconclusive.
`O=[N+]([O-])c1ccc(Sc2n[nH]c(-c3ccccc3)n2)nc1` gave PLK1 PBD inh inactive, KAT2A inh inactive, JMJD2A Tudor inh 56µM, PI5P4K alpha inh inactive, BAZ2B inh inactive and HP1b chromo inh inactive.
`COc1ccc(C2C(C#N)=C(C)NC3=C2C(=O)c2ccccc23)cc1` (stereo unspecified) gave PLK1 PBD inh inactive, KAT2A inh inactive, JMJD2A Tudor inh inconclusive, BAZ2B inh inconclusive and HP1b chromo inh inactive.
For Nc1ncnc(N2CCc3ccccc32)c1[N+](=O)[O-] the results were PLK1 PBD inh inactive, KAT2A inh inactive, JMJD2A Tudor inh inactive, PI5P4K alpha inh inactive, BAZ2B inh inactive and HP1b chromo inh inactive.
CC(/C=C\c1cccnc1)=C/C(=O)O was read as PLK1 PBD inh inactive, KAT2A inh inactive, JMJD2A Tudor inh 56µM!, PI5P4K alpha inh inactive, BAZ2B inh 50µM! and HP1b chromo inh inactive.
Screening Cc1ccc(O)c(NC(=O)c2cccc(S(=O)(=O)N3CCCCC3)c2)c1 returned PLK1 PBD inh inactive, KAT2A inh inactive, JMJD2A Tudor inh inactive, PI5P4K alpha inh inactive, BAZ2B inh inactive and HP1b chromo inh inactive.
C/C(CC(=O)Nc1ccccn1)=N\NC(=O)c1cccc(C)c1 was read as PLK1 PBD inh inactive, KAT2A inh inactive, JMJD2A Tudor inh inactive, PI5P4K alpha inh inactive, BAZ2B inh inactive and HP1b chromo inh inactive.
`COc1ccc(N2CCN(C(=O)c3nc(-c4ccc(Cl)cc4)n4c3CCCCC4)CC2)cc1` gave KAT2A inh inactive, JMJD2A Tudor inh 35µM, BAZ2B inh 45µM and HP1b chromo inh inconclusive.
`Cc1[nH]c2ccccc2c1C(=O)C(=O)NCc1cccs1` gave PLK1 PBD inh inactive, KAT2A inh inactive, JMJD2A Tudor inh inactive, PI5P4K alpha inh inactive and HP1b chromo inh inactive.
For COCCCNCCOCCOc1ccc(C)cc1Br the results were PLK1 PBD inh inactive, KAT2A inh inactive, JMJD2A Tudor inh 50µM, PI5P4K alpha inh inactive, BAZ2B inh inconclusive and HP1b chromo inh inactive.

Screening results as filed in PubChem BioAssay.
